The text below walks through data of PubChem BioAssay (Tox21).

SMILES strings stand for the structures. Values joined by “and” are separate entries in the source; they are usually repeats but may differ in a detail not shown here. Identical values can stand only once. Inconclusive results are not listed. The source holds several records for some structures; these can differ, active in one and inactive in another. Active and inactive are the calls of the source. Unless noted, the call rests on the fitted dose curve; in most records, active means well fitted curve in the direction sought with a large enough effect in the repeat runs; inconclusive means weak or mixed curves; inactive means no such curve, though single readings can be large; an effect the other way counts as inactive or inconclusive.

The nature of experiment [1]: qHTS assay for small molecules that induce genotoxicity in human embryonic kidney cells expressing luciferase-tagged ATAD5 (AID 651632). Further: nearly all actives have a fitted effect of over 15% in size. Further: potency means the concentration at half of the fitted maximal effect. In outline:
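Luminescent reporter readout, HEK293T ATAD5-luc line: 16 hr drug exposure (37C, 5% CO2) followed by Amplite, 30 min RT.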
(qHTS replaces the single test concentration by a dilution series.)

A short description of experiment [2]: qHTS assay for small molecules that induce genotoxicity in human embryonic kidney cells expressing luciferase-tagged ATAD5 - cell viability (AID 651634; calls by dose curve; further: nearly all actives have a fitted effect of over 25% in size). In short, it runs like this: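 Viability read: CellTiter-Fluor fluorescence, 30 min at 37C. Cells: HEK293T, luciferase-tagged ATAD5. Exposure: 15.5 hr, 37C, 5% CO2, compound or DMSO vehicle.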
A short description of experiment [3]: qHTS assay for small molecule disruptors of the mitochondrial membrane potential (AID 720635). Further: potency means the concentration at half of the fitted maximal effect. In short, it runs like this: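 HepG2 cells exposed to compound 1 hr at 37C, then Mito-MPS dye 30 min. Ratio read of aggregate (540/590 nm) versus monomer (490/535 nm) fluorescence.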
A short description of experiment [4]: qHTS assay to test for compound auto fluorescence at 590 nm (red) in HepG2 cells (AID 720674). In short, it runs like this: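 Seeding: 2,000 HepG2 cells/well, MEM/10% FBS, overnight 37 C. Dosing: compound vs DMSO. Incubation: 1 hr, 37 C, 5% CO2. Read: fluorescence 540 ex/590 em, Rose Bengal sodium as red reference.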
Experiment [5] can be described thus: qHTS assay to test for compound auto fluorescence at 535 nm (green) in HepG2 cells (AID 720675).
A short description of experiment [6]: qHTS assay to test for compound auto fluorescence at 460 nm (blue) in HEK293 cells (AID 720678). In outline:
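Intrinsic compound fluorescence is recorded in live HEK293 cultures after overnight incubation at 37C, 5% CO2, using excitation 405 nm and emission 460 nm. Values are referenced to triamterene.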

A short description of experiment [7]: qHTS assay to test for compound auto fluorescence at 590 nm (red) in HEK293 cells (AID 720679). In outline: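 Red autofluorescence, HEK293 cells: 2,000 cells/well; attach 4-5 hr 37C; add 23 nL cpd or DMSO; incubate o/n 37C 5% CO2; read Ex540/Em590; Rose Bengal sodium reference.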
Experiment [8] in a line: qHTS assay to test for compound auto fluorescence at 535 nm (green) in HEK293 cells (AID 720680).
Experiment [9] is described as follows: qHTS assay to test for compound auto fluorescence at 460 nm (blue) in HEK293 cell free culture (AID 720681). In outline: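 Compounds were added to cell-free DMEM with 10% FBS and fluorescence read directly. The blue channel used 405 nm excitation and 460 nm emission, with triamterene as the reference fluorophore.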
Experiment [10] can be described thus: qHTS assay to test for compound auto fluorescence at 535 nm (green) in HEK293 cell free culture (AID 720682). In outline:
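Cell-free medium (DMEM, 10% FBS) receives compound or DMSO by pintool. Plate read directly at Ex 485/Em 535 nm. Signal converted to fluorescein equivalency.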

Experiment [11] is described as follows: qHTS assay to test for compound auto fluorescence at 590 nm (red) in HEK293 cell free culture (AID 720683). In short, it runs like this:
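Cell-free wells of DMEM with 10% FBS received compound, and intrinsic fluorescence was read at excitation/emission 540/590 nm. Values expressed as equivalence to Rose Bengal sodium.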

Experiment [12] in a line: qHTS assay to test for compound auto fluorescence at 590 nm (red) in HepG2 cell free culture (AID 720684). In outline: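 Compound was pinned into wells holding MEM with 10% FBS and no cells, and red fluorescence was read at Ex/Em 540/590 nm. Signal is expressed as auto fluorescence equivalency relative to Rose Bengal sodium.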
A short description of experiment [13]: qHTS assay to test for compound auto fluorescence at 460 nm (blue) in HepG2 cell free culture (AID 720685). In outline: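 Compound (23 nL) or DMSO pinned into cell-free MEM with 10% FBS; blue fluorescence read at 405/460 nm excitation/emission, expressed as auto-fluorescence equivalency to triamterene.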
Experiment [14] is described as follows: qHTS assay to test for compound auto fluorescence at 535 nm (green) in HepG2 cell free culture (AID 720686).
Experiment [15] can be described thus: qHTS assay to test for compound auto fluorescence at 460 nm (blue) in HepG2 cells (AID 720687). In outline:
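HepG2 cells in MEM with 10% FBS, attached overnight at 37 C, were exposed to compound or DMSO for 1 hr at 37 C, 5% CO2. Blue fluorescence was read at 405/460 nm, with triamterene as reference fluorophore.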

In experiment [16] the target is Glucocorticoid receptor (Homo sapiens) (UniProt P04150). Kind of experiment: qHTS assay to identify small molecule antagonists of the glucocorticoid receptor (GR) signaling pathway (AID 720692; active means well fitted inhibition curve with a large enough effect in the signal ratio in the repeat runs, not every such curve was filed as active; the % refers to the signal ratio; further: potency means the concentration at half of the fitted maximal effect). In outline:
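Inhibition of glucocorticoid signalling is measured in HeLa cells with a GRE-controlled beta-lactamase reporter; cells are co-treated with compound and 5 nM dexamethasone (final) for 18 h before FRET substrate readout.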

The nature of experiment [17]: qHTS assay for small molecule agonists of the p53 signaling pathway - cell viability (AID 651633; calls by dose curve;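 further: p53RE-bla HCT reporter cells with a stable beta-lactamase p53 reporter; series mostly up to about 83 µM; nearly all actives have a fitted effect of over 30% in size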). In short, it runs like this: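 p53RE-bla cells were treated with compound for 16 hours at 37 C. Cytotoxicity was then measured as CellTiter-Glo luminescence after 30 min at room temperature.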
Experiment [18] is described as follows: qHTS assay for small molecule disruptors of the mitochondrial membrane potential - cell viability (AID 720634; calls by dose curve;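 further: human HepG2 liver cancer cells; series mostly up to about 83 µM; nearly all actives have a fitted effect of over 20% in size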). In outline:
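HepG2, 1 hr compound, 37 C. ATP luminescence via CellTiter-Glo, 30 min RT, same well as m-MPI.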

Experiment [19] concerns the target Glucocorticoid receptor (Homo sapiens) (UniProt P04150). Kind of experiment: qHTS assay to identify small molecule agonists of the glucocorticoid receptor (GR) signaling pathway (AID 720691; active means well fitted activation curve with a large enough effect in the signal ratio in the repeat runs, not every such curve was filed as active; the % refers to the signal ratio). In outline: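 qHTS in GR-bla HeLa cells: 4 h settling at 37 C/5% CO2, 18 h compound incubation at 37 C, 2 h LiveBLAzer B/G FRET substrate at room temperature, fluorescence intensity measured.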

Glucocorticoid receptor (Homo sapiens), sequence (P04150 whole entry, looked up): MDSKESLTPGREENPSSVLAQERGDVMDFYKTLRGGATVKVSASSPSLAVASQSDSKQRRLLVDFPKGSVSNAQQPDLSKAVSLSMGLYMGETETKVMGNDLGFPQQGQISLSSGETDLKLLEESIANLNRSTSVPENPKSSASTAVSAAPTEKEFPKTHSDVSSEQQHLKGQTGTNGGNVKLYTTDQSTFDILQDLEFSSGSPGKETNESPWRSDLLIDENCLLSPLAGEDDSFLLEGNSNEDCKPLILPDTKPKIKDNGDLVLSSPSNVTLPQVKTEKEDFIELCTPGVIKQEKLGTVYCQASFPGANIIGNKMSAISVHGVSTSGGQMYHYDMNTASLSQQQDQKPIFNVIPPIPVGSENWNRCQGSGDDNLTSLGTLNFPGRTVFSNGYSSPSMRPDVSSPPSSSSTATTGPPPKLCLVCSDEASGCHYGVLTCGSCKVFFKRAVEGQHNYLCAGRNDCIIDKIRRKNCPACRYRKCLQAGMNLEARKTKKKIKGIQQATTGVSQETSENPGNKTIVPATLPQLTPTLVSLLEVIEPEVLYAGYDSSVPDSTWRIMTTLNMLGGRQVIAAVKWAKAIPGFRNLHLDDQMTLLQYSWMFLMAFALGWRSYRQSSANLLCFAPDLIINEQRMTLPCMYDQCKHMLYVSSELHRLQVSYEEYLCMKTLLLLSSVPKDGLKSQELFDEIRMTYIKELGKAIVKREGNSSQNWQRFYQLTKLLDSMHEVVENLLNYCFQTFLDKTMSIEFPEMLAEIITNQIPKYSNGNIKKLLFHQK

For the molecule `O=c1cc(-c2ccccc2)oc2ccccc12`, the Potency in experiment [1] was 17.2 µM (active) and 19.3 µM (active); in experiment [3], 48.6 µM (active) and 15.4 µM (active); in [16], 27.5 µM (active) and 14.3 µM (active). Also, the Potency entry in experiment [2] was “inactive”. Also, the molecule was called inactive in experiment [4], in [5], in experiment [6], in experiment [7], in [8] and in experiment [9]. In addition, the molecule was called inactive in experiment [10], in experiment [11], in [12], in experiment [13], in experiment [14] and in experiment [15].

As for `COC(=O)C1=C(C)NC(C)=C(C(=O)OC)C1c1ccccc1[N+](=O)[O-]`, the Potency result in [1], in experiment [18] and in [19] was “inactive” throughout. Moreover, the result in [17], in experiment [4], in experiment [5], in experiment [6], in experiment [7] and in experiment [8] was inactive. The result in experiment [9], in [10], in experiment [11], in experiment [12], in [13] and in [14] was inactive. In addition, in [15], the molecule was called inactive. Further, the Potency entry in experiment [3] was “inactive and 61.2 µM (active)”; in experiment [16], 10.7 µM (active) and 27.6 µM (active).

With `CCC=O`, the Potency result in [1], in experiment [2] and in experiment [18] was “inactive” in each case. Also, the molecule was called inactive in experiment [17], in experiment [4], in experiment [5], in [6], in experiment [7] and in experiment [8]. The result in experiment [9], in experiment [10], in [11], in [13], in experiment [14] and in [15] was inactive.

`CC/C=C\CC/C=C/CO`: the Potency entry in experiment [1], in experiment [18], in experiment [19] and in experiment [16] was “inactive” throughout. Also, the result in [17], in [4], in [5], in [6], in [7] and in experiment [8] was inactive. Moreover, the outcome in experiment [9], in experiment [10], in experiment [11], in [12], in experiment [13] and in experiment [14] was inactive. In addition, the molecule was classed as inactive in experiment [15].

As to `O=Cc1cccc([N+](=O)[O-])c1`, the Potency entry in experiment [1], in experiment [18], in experiment [19] and in [16] was “inactive” in each case. Also, the molecule was classed as inactive in [17], in experiment [4], in experiment [5], in experiment [6], in experiment [7] and in experiment [8]. For the same molecule, the call in [9], in experiment [10], in experiment [11], in experiment [12], in experiment [13] and in experiment [14] was inactive. Besides, the outcome in experiment [15] was inactive.

In the case of `CCCCCCCCCCCCCCCCC`, the Potency result in experiment [1], in experiment [18], in experiment [3], in experiment [19] and in experiment [16] was “inactive” throughout. For the same molecule, the outcome in experiment [17], in experiment [4], in experiment [5], in experiment [6], in [7] and in experiment [8] was inactive. For the same molecule, the molecule was classed as inactive in experiment [9], in experiment [10], in experiment [11], in experiment [12], in experiment [13] and in experiment [14]. For the same molecule, the outcome in experiment [15] was inactive.

Turning to `CCO[Si](CCC1CCC2OC2C1)(OCC)OCC` (stereo not given), the Potency entry in experiment [1], in experiment [3], in experiment [19] and in [16] was “inactive” each time. Further, the molecule was classed as inactive in experiment [17], in [4], in experiment [5], in experiment [6], in experiment [7] and in experiment [8]. Besides, the call in experiment [9], in experiment [10], in experiment [11], in experiment [12], in [13] and in experiment [14] was inactive. Also, the call in [15] was inactive.

On to `CO/N=C(/C(=O)N[C@@H]1C(=O)N2C(C(=O)OCOC(=O)C(C)(C)C)=C(C)CS[C@H]12)c1csc(N)n1`, for which the Potency entry in experiment [1], in experiment [2] and in experiment [18] was “inactive” each time. Also, the call in [17], in [4], in experiment [5], in experiment [6], in [7] and in [8] was inactive. In addition, the molecule was called inactive in experiment [9], in experiment [10], in [11], in experiment [13], in [14] and in [15].

As to `CCc1ccc(O)c(OC)c1`, the Potency result in experiment [1], in experiment [2], in experiment [18], in experiment [19] and in [16] was “inactive” throughout. Besides, the result in experiment [17], in experiment [4], in [5], in experiment [6], in experiment [7] and in experiment [8] was inactive. Further, the molecule was called inactive in experiment [9], in experiment [10], in experiment [11], in [13], in [14] and in [15].
